# Results filed as inconclusive are left out. Unmarked numbers belong to inactive results. Activity calls are given as the source filed them. Calls follow the shape of the dose curve; as a rule, active = well fitted activation curve with a large enough effect in the signal ratio in the repeat runs (not every such curve was filed as active); inconclusive = weak or mixed curves; inactive = flat fitted curve, though single readings scatter; the % refers to the signal ratio. Numbered stars: 1 amine (or outer) side, 2 acyl side, 3 side chain; on linkers, the order of the positions; unused ones are H or OH. Bridge positions count the residues as written; N and C are the ends. Square brackets hold non-standard residues; d marks the D form. Peptide text beside a SMILES is read from it. I, II: the chains in the order shown. Actinocin(9to1) = Cc1c2oc3c(C)ccc(C(=O)[*:1])c3nc-2c(C(=O)[*:2])c(N)c1=O; NMeV = CN[C@H](C(=O)O)C(C)C; Sar = CNCC(=O)O
# Assay: p53 small molecule agonists, cell-based qHTS assay (AID 1963582)
# Conditions: HCT-116 p53RE-bla reporter, beta-lactamase FRET ratio, 16 h; series mostly up to 66 µM; activation: at the top concentration
# Description: National Center for Advancing Translational Sciences [NCATS]
# Division of Preclinical Innovation [DPI]
# U.S. Environmental Protection Agency [EPA]
# National Institutes of Environmental Health Sciences [NIEHS]
# National Toxicology Program [NTP]
# U.S. Food and Drug Administration [FDA]
# p53, a tumor suppressor protein, is activated following cellular insult, including DNA damage and other cellular stresses. The activation of p53 regulates cell fate by inducing DNA repair, cell cycle arrest, apoptosis, or cellular senescence. The activation of p53, therefore, is a good indicator of DNA damage and other cellular stresses. […] The activation of the reporter gene under culture conditions can be detected by fluorescence intensity. This cell line was used to screen the Tox21 10K compound library in a 1536-well plate format and to identify agonists that activate the p53 signaling pathway.
# Tox21 Assay Protocol Summary:
# The p53RE-bla cells were dispensed at 4,000 cells/5 ul/well in 1536-well black wall/clear bottom plates using a Multidrop dispenser. After the assay plates were incubated at a 37 C/5% CO2 incubator for 5 hours, 23 nL of compounds dissolved in DMSO, positive controls or DMSO only was transferred to the assay plate by a pin tool. The plates were incubated at 37 C for 16 hours. After 1 uL of LiveBLAzerTM B/G FRET substrate was added using a Flying Reagent Dispenser, the plates were incubated at room temperature for 2 hours, and fluorescence intensity was measured by an Envision plate reader.
# % is scaled to controls: 0 for no effect and ±100 for the full control effect; potency is read from the fitted curve at half-maximal effect.
SMILES,activation,Potency
CC1(C)C(O)C(C)(C)C1O (stereo not given),0.075%,
O=C(O)C(S)C(S)C(=O)O (stereo not given),-0.472% [at 30.3 µM],
O=Nc1ccc(NO)cc1,0.253%,
Cc1cc(N)n(-c2ccccc2)n1,-3.67%,
O=C(O)Cc1ccc(CCNS(=O)(=O)c2ccc(Cl)cc2)cc1,-5.47% [at 30.3 µM],
CC(C)(C)OCC1CO1 (stereo not given),-0.148%,
C#CC(O)CCC (stereo not given),-1.83%,
O=c1cc(CO)occ1O,0.333% [at 30.3 µM],
C1CCCC1,4.29%,
CCOCCC(=O)OCC,0.137%,
CC(C)C(=O)OC(=O)C(C)C,-1.37%,
"Cc1c2oc3c(C)ccc(C(=O)N[C@@H]4C(=O)N[C@H](C(C)C)C(=O)N5CCC[C@H]5C(=O)N(C)CC(=O)N(C)[C@@H](C(C)C)C(=O)O[C@@H]4C)c3nc-2c(C(=O)N[C@@H]2C(=O)N[C@H](C(C)C)C(=O)N3CCC[C@H]3C(=O)N(C)CC(=O)N(C)[C@@H](C(C)C)C(=O)O[C@@H]2C)c(N)c1=O (I: T[dV]P[Sar][NMeV] / II: T[dV]P[Sar][NMeV]; ester I:1-I:C, II:1-II:C; linker I:N-II:N via Actinocin(9to1))",,2.2 nM (active)
N#Cc1ccc(C2CCCc3cncn32)cc1 (stereo not given),2.1% [at 30.3 µM],
CCC(=O)c1ccc(O)cc1,3.18% [at 30.3 µM],
CCCCCCCCCCCCCCC(=O)NC(CO)CCCCCCCCCCCCCC (stereo not given),0.533%,
CC(C)(C)NCC(O)c1ccc(O)c(CO)c1 (stereo not given),,inactive
IC(I)I,,inactive
O=C(O)/C=C/c1ccccc1,2.51%,
CC1(C)COCN1,5.18%,
CC(=O)N(O)CCCCCNC(=O)CCC(=O)N(O)CCCCCNC(=O)CCC(=O)N(O)CCCCCN,0.342% [at 30.3 µM],

SMILES,activation,Potency
CCCCOC(=O)CCS,-2.55%,
C[Si](C)O[Si](C)(C)O[Si](C)(C)O[Si](C)C,0.594%,
N#[N+]c1ccc2c(S(=O)(=O)[O-])cccc2c1O,-5.24%,
OCCCCl,0.53%,
Cc1c(I)c(=O)n(-c2ccccc2)n1C,-0.15% [at 30.3 µM],
CCCSSCCC,-1.94%,
O=C(O)c1ccc(O)cc1O,0.616%,
O=C(O)c1cccc(C(F)(F)F)c1,-4.43%,
CC(C=O)Cc1ccc(C(C)(C)C)cc1 (stereo not given),,inactive
CC(C)=CCC/C(C)=C/C(=O)O,0.495%,
O=S(=O)(O)CCS,,inactive
O=C(O)CCC(=O)Nc1ccc(S(=O)(=O)Nc2nccs2)cc1,0.356% [at 30.3 µM],
O=CC1CC1,-2.58%,
CN(C)CCCNCCC#N,-2.25%,
Cn1c(=O)c2c(ncn2C)n(C)c1=O,,inactive
CC(=O)Nc1c(I)cc(I)c(C(=O)O)c1I,-0.933% [at 30.3 µM],
CCOC(=O)[C@H](CCc1ccccc1)N[C@@H](C)C(=O)N1C(=O)N(C)C[C@H]1C(=O)O,-1.15% [at 30.3 µM],
CC(C)CCCCOC(=O)c1ccccc1C(=O)OCCCCC(C)C,2.59%,
CC(C)=O,-0.824%,
C#CC(C)(O)CC(C)C (stereo not given),0.32%,

# — PubChem BioAssay (Tox21)
